The results in this text go back to PubChem BioAssay AID1851 (National Center for Advancing Translational Sciences (NCATS), 2009).

Each structure is given as a SMILES string. In all, about 16,000 compounds went through this assay and about 5,100 (32%) were called active. Roughly 25% stayed inconclusive and do not appear here. The call rests on the fitted dose curve; in most records, active means well fitted curve in the direction sought with a large enough effect; inconclusive means small, poorly fitted or top-dose-only effect, or effect the other way; inactive means no such curve, though single readings can be large or run the other way. Some of the results follow.
On the % scale 0 is the no-effect control and ±100 the full control effect.

The assay deals with Cytochrome P450 3A4 (Homo sapiens) (UniProt P08684). Nature of the assay: Cytochrome panel assay with activity outcomes. The settings on record: recombinant CYP, pro-luciferin dealkylation, luminescence, p450-cyp3a4; series mostly up to 57.1 µM; activity, negative = inhibition: at the top concentration.
Sequence of Cytochrome P450 3A4 (Homo sapiens) (P08684 whole entry, looked up): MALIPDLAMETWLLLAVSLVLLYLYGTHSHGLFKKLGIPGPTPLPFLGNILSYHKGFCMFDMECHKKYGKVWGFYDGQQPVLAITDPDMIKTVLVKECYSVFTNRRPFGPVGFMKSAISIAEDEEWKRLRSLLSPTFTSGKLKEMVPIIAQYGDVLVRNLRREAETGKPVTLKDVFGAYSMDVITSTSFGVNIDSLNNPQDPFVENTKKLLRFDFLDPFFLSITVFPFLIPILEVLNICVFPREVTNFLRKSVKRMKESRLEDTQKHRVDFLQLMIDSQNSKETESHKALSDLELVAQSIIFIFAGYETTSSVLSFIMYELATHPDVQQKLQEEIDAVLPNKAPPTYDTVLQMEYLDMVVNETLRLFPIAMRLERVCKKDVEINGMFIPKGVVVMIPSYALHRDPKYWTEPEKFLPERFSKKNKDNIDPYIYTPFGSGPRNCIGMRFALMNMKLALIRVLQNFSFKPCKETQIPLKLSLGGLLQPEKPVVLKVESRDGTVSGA
With `CC(C)CO/N=C1/[C@H]2O[C@@H]2[C@@H](O)[C@H]2[C@H]1CCn1c(=O)n(C)c(=O)n12`, the activity, negative = inhibition is -9.68% [at 11.4 µM] (inactive).

Usually AC50 stands for the concentration at which the activity in the assay is half-maximal. For the compound `Cc1ccccc1-c1nc(CS(=O)CC(=O)NCCN2CCN(Cc3ccccc3)CC2)c(C)o1` (centres undefined), the AC50 was 7.08 µM (active).

For the compound `COc1ccc(/C=C(/C(=O)Nc2ccccc2C(=O)NC(C)C)c2ccccc2)cc1`, the AC50 is 11.2 µM (active).

For `COc1ccc(OC)c(N(CC(=O)N2CCc3ccccc3C2)S(C)(=O)=O)c1`, the “activity, negative = inhibition” value is 7.06% (inactive).

`CC1=NNC(=S)NCCCN2CCN(CCCNC(=S)NN=C(C)C=NNC(=S)NCCCN3CCN(CCCNC(=S)NN=C1)CC3)CC2`: the activity, negative = inhibition was -1.88% [at 11.4 µM] (inactive).

For `COc1ccc(-n2c(N)c(C(=O)NCc3ccco3)sc2=S)cc1`, the AC50 was 25.1 µM (active).

Regarding `CCCCN(CC)Cc1ccc(CNC(=O)Nc2ccc(OC)cc2OC)o1`, the AC50 was 22.4 µM (active).

For `COC(=O)[C@@H]1CC[C@H](C)[C@@H](c2ccc(C)cc2)N1C(=O)c1ccc(/C=N\OC[C@@H](C)[C@H](OCc2ccccc2)C(C)C)cc1`, the half-maximal activity concentration (AC50) was 3.98 µM (active).

Regarding `CC(=O)ON(C(C)=O)S(=O)(=O)c1ccc(Cl)cc1`, the “activity, negative = inhibition” value is -17.1% (inactive).

Turning to `CCC(=O)Nc1cccc(-c2nnc(-c3cccc(NC(=O)CC)c3)o2)c1`, the AC50 was 14.1 µM (active).

As for `Cc1ccc2ncc([N+](=O)[O-])n2c1`, the “activity, negative = inhibition” value was 12.5% (inactive).

Regarding `Cc1cc2ccccc2c(=O)n1CC(=O)NCC(=O)N1CCCC1`, the “activity, negative = inhibition” value was -2.71% (inactive).

`COC(=O)CN(c1ccccn1)S(=O)(=O)c1ccccc1`: the “activity, negative = inhibition” value is -3.69% (inactive).

Regarding `CC(=O)O[C@]1(C)N=NC2(CCCCC2)O1`, the “activity, negative = inhibition” value was -7.61% [at 11.4 µM] (inactive).

On to `O=c1nc(N2CCOCC2)ccn1-c1nc(-c2ccccc2)oc1-c1ccccc1`, for which the “activity, negative = inhibition” value is -11.6% (inactive).

With `N#Cc1cccc(-c2nccc(-n3ccnc3)n2)c1`, the AC50 was 2.51 µM (active).

With `O=C(/C=C/c1ccccc1)N/C(=C/c1ccccc1)C(=O)Nc1ccccc1O`, the AC50 is 14.1 µM (active).

For the compound `O=[N+]([O-])c1ccc(/C=N/n2c(COc3ccccc3)n[nH]c2=S)cc1`, the AC50 was 15.8 µM (active).

`COc1ccccc1Nc1nc(-c2sc(NC(=O)c3ccc([N+](=O)[O-])cc3)nc2C)cs1`: the half-maximal activity concentration (AC50) is 8.91 µM (active).

For the compound `CSc1nc(C)c2c(n1)N(c1ccc(C(F)(F)F)cc1)CC2`, the “activity, negative = inhibition” value was -9.83% (inactive).

Turning to `CNc1nc(-c2cccc(C#N)c2)nc2ccccc12`, the concentration at half-maximal activity (AC50) was 10 µM (active).

In the case of `CC1CCN(CCCn2c(=S)[nH]c3ccc(N4CCOCC4)cc3c2=O)CC1`, the “activity, negative = inhibition” value was -10.7% (inactive).

For `CC1Cc2ccccc2N1C(=O)C1CCCCN1S(=O)(=O)c1ccccc1` (centres undefined), the AC50 was 7.94 µM (active).

As for `COc1cccc(-c2cncnc2Nc2ccc(F)cc2)c1`, the half-maximal activity concentration (AC50) was 0.794 µM (active).

`Cn1cccc1C(=O)C(=O)Nc1cccc(Cl)c1Cl`: the “activity, negative = inhibition” value is -26.2% (inactive).

Take `Cc1cnc(CNc2ncncc2-c2ccccc2C)cn1`: the concentration at half-maximal activity (AC50) is 1 µM (active).

As to `COc1ccc2[nH]cc(CCNc3ncnc4ccc(-c5ccccc5CN(C)C)cc34)c2c1`, the AC50 is 1.58 µM (active).

For the compound `Cc1ccc(OCC(=O)Nc2ccccc2-c2ccccc2)cc1`, the AC50 is 20 µM (active).

Turning to `O=C(OCn1nnc2ccccc2c1=O)c1cccnc1`, the AC50 was 8.91 µM (active).

For the compound `Cc1nc2c(O)cccc2c(=O)[nH]1`, the “activity, negative = inhibition” value was -15.4% (inactive).

As to `CC(C)Cn1c(N)c(C(=O)CSc2ccc3c(c2)OCCO3)c(=O)n(C)c1=O`, the AC50 is 3.98 µM (active).

With `COC1=C(OC)C(=O)c2ccccc2C1=O`, the AC50 was 20 µM (active).

For `Cc1c(NC(=O)CN2CCN(c3ccccc3)CC2)c(=O)n(-c2ccccc2)n1C`, the “activity, negative = inhibition” value is -14.6% (inactive).

On to `COc1cc(O)c2c(O)c3c(c4c2c1[C@@]1(C4)C(C)=CCCC1(C)C)[C@H](O)[C@@]1(O)CC(=O)C(C(N)=O)=C(O)[C@]1(O)C3=O`, for which the activity, negative = inhibition was -13.9% [at 11.4 µM] (inactive).

Consider `COc1ccccc1OCCOc1ccc(/C=C2/C(=N)N3OC(C)=CC3=NC2=O)cc1OC`, for which the “activity, negative = inhibition” value was -12.2% (inactive).

`O=C(O)CN(CCN(CC(=O)O)CC(=O)O)CC(=O)O.[Cu]`: the “activity, negative = inhibition” value was 10.2% [at 11.4 µM] (inactive).

Turning to `COc1ccc([N+](=O)[O-])cc1NC(=S)NC(NC(=O)Cc1ccc(OC)c(OC)c1)C(Cl)(Cl)Cl` (centres undefined), the concentration at half-maximal activity (AC50) was 1.58 µM (active).

Take `CCCCOC(=O)CCc1c(C)[nH]c(=O)c(C#N)c1C`: the “activity, negative = inhibition” value was -27.2% (inactive).

For the compound `CC(C)(C)c1[nH]nc2c1C(c1ccc(OC(=O)c3ccco3)cc1)C(C#N)=C(N)O2` (centres undefined), the AC50 is 2.24 µM (active).

As for `Cc1nnsc1SCC(=O)O`, the “activity, negative = inhibition” value is -4.96% (inactive).

Turning to `N#Cc1ccccc1-c1ccc2ncnc(NC3CC3)c2c1`, the AC50 was 2 µM (active).

Consider `Cc1ccc(CCN2CC(C(=O)NCCN3CCOCC3)CC2=O)cc1` (centres undefined), for which the “activity, negative = inhibition” value was -12.6% (inactive).

For the compound `CCC(Sc1nc2cc3c(cc2c(=O)n1Cc1ccco1)OCO3)C(=O)Nc1cccc(OC)c1` (centres undefined), the AC50 is 1.26 µM (active).

As to `Cc1nc(SCC(=O)NCCc2ccc(Cl)cc2)nc(C)c1C`, the AC50 is 2 µM (active).

For the compound `Cn1c(=O)c(-c2ccc(Cl)cc2)nc2cnc(OCc3ccccc3)nc21`, the “activity, negative = inhibition” value is 19.1% (inactive).

As to `S=C(S)NCCN1CCNCC1`, the activity, negative = inhibition is -13.6% [at 11.4 µM] (inactive).

On to `C(=Nc1cnc2ccccc2c1)c1ccc2ccccc2n1`, for which the activity, negative = inhibition was -12.4% [at 11.4 µM] (inactive).

For `CCOc1ccccc1NC(=O)C1=C(C)NC(=O)NC1c1cccc(OC)c1OC` (centres undefined), the half-maximal activity concentration (AC50) was 3.98 µM (active).

Turning to `CC(C)C(=O)Nc1ccc(NC(=O)c2cccnc2)cn1`, the “activity, negative = inhibition” value is -22.6% (inactive).

`Cc1nn(C)c(Cl)c1S(=O)(=O)N[C@@H](c1ccccc1)[C@]1(C)C[C@H]1[C@@H](C)C(=O)Nc1ccc2ccccc2c1`: the concentration at half-maximal activity (AC50) is 1.26 µM (active).

On to `CCC(C)(C)n1nnnc1C(c1ccc(C)cc1)N1CCC(C)CC1` (centres undefined), for which the activity, negative = inhibition was 21.5% [at 2.29 µM] (inactive).

Take `NS(=O)(=O)c1cc2c(cc1Cl)N[C@H](Cc1ccccc1)NS2(=O)=O`: the activity, negative = inhibition was -18.4% [at 11.4 µM] (inactive).

Regarding `COc1ccc(NC(=O)N2CC[C@@]3(CCCN(C(=O)c4cc(C(F)(F)F)cc(C(F)(F)F)c4)C3)C2)cc1`, the AC50 was 20 µM (active).

On to `O=C(CSc1nnc2sc3ccccc3n12)NCc1ccco1`, for which the activity, negative = inhibition is -18.1% [at 11.4 µM] (inactive).

`CC1(C)CC(=O)C/C(=N/NC(=O)CCCOc2ccc(Cl)cc2Cl)C1`: the activity, negative = inhibition was -15.2% [at 2.29 µM] (inactive).

`O=C(OCc1cccc(F)c1)c1ccc2c(c1)-c1ccccc1C2=O`: the “activity, negative = inhibition” value is -42.1% (inactive).

As to `C[N+]1(C)CCO[C@](O)(c2ccccc2)C1`, the activity, negative = inhibition was -8.04% [at 11.4 µM] (inactive).

On to `CSc1nsc(SC)c1NC(=O)OCc1ccccc1`, for which the AC50 is 22.4 µM (active).

As to `Cc1ccc2c(c1)N(CC(=O)NC1CCC(C)CC1)C(=O)CO2` (centres undefined), the half-maximal activity concentration (AC50) is 7.08 µM (active).

Regarding `CCCCCCCCCCCCCCSCC(=O)O`, the “activity, negative = inhibition” value was 0.973% (inactive).

`NNC(=O)c1ccc[n+](CCc2ccccc2)c1`: the activity, negative = inhibition was -7.56% [at 11.4 µM] (inactive).

Turning to `COc1cccc(-c2nc(NC3CC3)c3ccccc3n2)c1`, the AC50 is 1.26 µM (active).

On to `CN(NC(=O)NN)c1ncc(C(F)(F)F)cc1Cl`, for which the concentration at half-maximal activity (AC50) is 14.1 µM (active).

On to `O=C(CNC(=O)c1ccc([N+](=O)[O-])cc1)c1ccccc1`, for which the “activity, negative = inhibition” value was 0.889% (inactive).
